About 2,000 (36%) of roughly 5,500 compounds were called active. About 18% were inconclusive and are not listed. Cut-off read from the data, not from the text of the source: active = normalized growth mostly below about 0.91 (no sharp cut-off); inconclusive = no clear call, values can overlap the other calls; inactive = mostly above about 0.92. The list shows a part of the results.
Assay: chemical genetic growth profiling, strain panel (AID 1159580);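 note: tested at 20 µM; growth read once vehicle control cultures reached saturation at 30 °C; 1 = growth at the plate median or of vehicle wells; lower values mean less growth of the strain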
Conditions: S. cerevisiae deletion strains, growth OD

Measured: normalized growth

Clc1cncc(Cl)c1N/N=C\C1CC2C=CC1C2 (stereo not drawn)
inactive: locus YAL013W, strain DEP1, stronger effect = lower value 0.937 | locus YBR229C, strain ROT2, stronger effect = lower value 0.939 | locus YCL061C, strain MRC1, stronger effect = lower value 0.928 | locus YDL101C, strain DUN1, stronger effect = lower value 0.926 | locus YDL134C, strain PPH21, stronger effect = lower value 1.01 | locus YDR150W, strain NUM1, stronger effect = lower value 0.915 | locus YEL061C, strain CIN8, stronger effect = lower value 0.914 | locus YGR078C, strain PAC10, stronger effect = lower value 0.967 | locus YJL187C, strain SWE1, stronger effect = lower value 0.989 | locus YJR043C, strain POL32, stronger effect = lower value 1 | locus YJR075W, strain HOC1, stronger effect = lower value 0.935 | locus YLR058C, strain SHM2 (second series), stronger effect = lower value 0.99 | locus YMR219W, strain ESC1, stronger effect = lower value 0.988 | locus YMR263W, strain SAP30, stronger effect = lower value 0.939 | locus YMR307W, strain GAS1, stronger effect = lower value 0.878 | locus YNL153C, strain GIM3, stronger effect = lower value 0.957 | locus YNL322C, strain KRE1, stronger effect = lower value 0.986 | locus YNR030W, strain Alg12, stronger effect = lower value 0.924 | locus YPL055C, strain LGE1, stronger effect = lower value 0.872 | locus YPL241C, strain CIN2, stronger effect = lower value 0.871
active: locus YHR030C, strain SLT2, stronger effect = lower value 0.644 | locus YHR087W, strain rtc3, stronger effect = lower value 0.874 | locus YLR039C, strain RIC1, stronger effect = lower value 0.599 | locus YLR085C, strain ARP6, stronger effect = lower value 0.74 | locus YLR262C, strain YPT6, stronger effect = lower value 0.601 | locus YML094W, strain GIM5, stronger effect = lower value 0.838 | locus YNL298W, strain CLA4 (second series), stronger effect = lower value 0.799 | locus YPR135W, strain CTF4, stronger effect = lower value 0.622

— PubChem BioAssay AID1159580 (chemical genetic matrix, 2015)
